# According to the supplement of paper PMC12669032:
# Where “and” joins values, the source holds several entries; their conditions need not be identical. Identical values can stand only once. Unmarked numbers belong to inactive results.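 The calls were made as follows: active = AUC reduced over 20% with Padj below 0.05 in at least 2 of 3 replicates; inactive = otherwise.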
# System: Escherichia coli ED1a
# Assay: growth AUC relative to DMSO control (median of replicates) (fraction); higher = more growth (less inhibition), active = hit call of the paper
# Conditions: 20 µM; 24 h
# Method in brief: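 Each value is the median of three biological replicates, grown on separate days, of a gut bacterial monoculture incubated anaerobically at 37 °C in mGAM with 20 µM compound (1% DMSO). Cultures started at OD600 0.05 and were read at OD600 hourly for 24 h, with the minimum OD set to 0. Area under the growth curve was normalised to the plate median of solvent-only wells, or to row and column medians on the industrial chemical plate.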
row,SMILES,growth AUC
1,Cc1cccc(C)c1N,0.978
2,C=CCOC(=O)C(C)(C)OC(=O)c1cc(-n2c(=O)cc(C(F)(F)F)n(C)c2=O)ccc1Cl,0.998
3,CCOP(=O)(NC(C)C)Oc1ccc(S(C)(=O)=O)c(C)c1 (centres undefined),1.03
4,Cc1cc(OC(=O)N(C)C)nn1C(=O)N(C)C,0.996
5,CCCCCCCCSC(=O)Oc1cc(Cl)nnc1-c1ccccc1,0.976
6,CC1(C(=O)Nc2ccc(O)c(Cl)c2Cl)CCCCC1,1.01
7,CC(Oc1ccc(Oc2ccc(Cl)cc2Cl)cc1)C(=O)O (racemic),0.974
8,C[Si](Cn1cncn1)(c1ccc(F)cc1)c1ccc(F)cc1,0.982
9,CN(C)C1CSSSC1.O=C(O)C(=O)O,0.985
10,COP(=S)(OC)SCn1nnc2ccccc2c1=O,0.957
11,CCSC(=O)N1CCCCCC1,0.991
12,O=C(O)c1c(Cl)ccc2cc(Cl)cnc12,1
13,CCCSP(=S)(OCC)Oc1ccc(SC)cc1 (centres undefined),1.01
14,Cc1cc(C(F)(C(F)(F)F)C(F)(F)F)ccc1NC(=O)c1cccc(I)c1C(=O)NC(C)(C)CS(C)(=O)=O,1.1
15,Cc1cc(Cl)ccc1O,1
16,COc1cc(OC)nc(NC(=O)NS(=O)(=O)c2ncccc2C(=O)N(C)C)n1,1.05
17,Cc1cccc2sc3nncn3c12,0.987
18,CCC(C)c1cc([N+](=O)[O-])cc([N+](=O)[O-])c1O (centres undefined),0.935
19,CCOP(=S)(OCC)SCSC(C)(C)C,1
20,CCNc1nc(Cl)nc(NC(C)(C)C#N)n1,1.02

row,SMILES,growth AUC
1,Cc1ccccc1C(=O)Nc1cccc(OC(C)C)c1,0.991
2,N#CN=C1SCCN1Cc1ccc(Cl)nc1,0.966
3,COP(=O)(OC)Oc1ccc(S(C)=O)c(C)c1 (centres undefined),0.962
4,COCC(=O)N(c1c(C)cccc1C)[C@H](C)C(=O)OC,1.02
5,CC(=NC#N)N(C)Cc1ccc(Cl)nc1,0.994 and 1
6,CC1(C)C(C(=O)OC(C#N)c2cccc(Oc3ccccc3)c2)C1(C)C (centres undefined),1.01
7,CNC(=O)Oc1cc(C)c(N(C)C)c(C)c1,0.982
8,CN(C)C(=S)SSC(=S)N(C)C,0.973
9,CCOP(=S)(OCC)SCn1nnc2ccccc2c1=O,1.01
10,[CH3][Hg][Cl],1.04
11,CCCCc1c(C)nc(NCC)nc1OS(=O)(=O)N(C)C,0.987
12,CC1(C)[C@H](/C=C(\Cl)C(F)(F)F)[C@@H]1C(=O)O[C@@H](C#N)c1cccc(Oc2ccccc2)c1,1
13,CCCN(CCOc1c(Cl)cc(Cl)cc1Cl)C(=O)n1ccnc1,1.01
14,CCOP(=S)(OCC)Oc1cc(Cl)c(Br)cc1Cl,1.02
15,C/C(=N\NC(=O)Nc1cc(F)cc(F)c1)c1ncccc1C(=O)[O-].[Na+],0.973
16,C1=Cc2cccc3cccc1c23,1.02
17,CCc1ccc(C(=O)NN(C(=O)c2cc(C)cc(C)c2)C(C)(C)C)cc1,1.01
18,C#CCOc1ccc(CCNC(=O)C(OCC#C)c2ccc(Cl)cc2)cc1OC (centres undefined),1.01
19,COC(=O)c1ccccc1S(=O)(=O)NC(=O)Nc1nc(C)nc(OC)n1,0.963
